Laboratory results published in the supplement of paper PMC6089552.
About 300 (9.4%) of roughly 3,200 compounds showed activity. What follows is part of a selection rich in actives, with near analogues and random picks from the rest.

Test system: A673/TR/shEF
Assay: cell viability (LOESS-normalised, relative to median of negative controls) (log2 ratio); higher = more viable cells (less compound effect), active = hit call of the paper (over 3 MAD below the median)
Details: treatment time: 72 h
Summary of the method: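 For three days, A673/TR/shEF Ewing sarcoma cells in 384-well plates (1,500 per well) were treated with library compounds at two or more concentrations or with DMSO controls, after doxycycline had been added or withheld 24 h beforehand to induce EWS-FLI1 shRNA knockdown. Viability was read by CellTiter-Glo luminescence on an Envision reader. The data were LOESS-corrected per plate, divided by the median of negative controls and log2-transformed.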

[1] = 0.25 µM, library screen: screen1, EWS-FLI1 expression: high (no doxycycline)
[2] = 0.25 µM, library screen: screen1, EWS-FLI1 expression: low (doxycycline-induced shRNA knockdown)
[3] = 2.5 µM, library screen: screen1, EWS-FLI1 expression: high (no doxycycline)
[4] = 2.5 µM, library screen: screen1, EWS-FLI1 expression: low (doxycycline-induced shRNA knockdown)
[5] = 0.103 µM, library screen: screen3, EWS-FLI1 expression: high (no doxycycline)
[6] = 0.103 µM, library screen: screen3, EWS-FLI1 expression: low (doxycycline-induced shRNA knockdown)
[7] = 0.25 µM, library screen: screen2, EWS-FLI1 expression: high (no doxycycline)
[8] = 0.25 µM, library screen: screen2, EWS-FLI1 expression: low (doxycycline-induced shRNA knockdown)
[9] = 0.308 µM, library screen: screen3, EWS-FLI1 expression: high (no doxycycline)
[10] = 0.308 µM, library screen: screen3, EWS-FLI1 expression: low (doxycycline-induced shRNA knockdown)
[11] = 0.926 µM, library screen: screen3, EWS-FLI1 expression: high (no doxycycline)
[12] = 0.926 µM, library screen: screen3, EWS-FLI1 expression: low (doxycycline-induced shRNA knockdown)
[13] = 2.5 µM, library screen: screen2, EWS-FLI1 expression: high (no doxycycline)
[14] = 2.5 µM, library screen: screen2, EWS-FLI1 expression: low (doxycycline-induced shRNA knockdown)
[15] = 2.8 µM, library screen: screen3, EWS-FLI1 expression: high (no doxycycline)
[16] = 2.8 µM, library screen: screen3, EWS-FLI1 expression: low (doxycycline-induced shRNA knockdown)
[17] = 8.3 µM, library screen: screen3, EWS-FLI1 expression: high (no doxycycline)
[18] = 8.3 µM, library screen: screen3, EWS-FLI1 expression: low (doxycycline-induced shRNA knockdown)
[19] = 25 µM, library screen: screen3, EWS-FLI1 expression: high (no doxycycline)
[20] = 25 µM, library screen: screen3, EWS-FLI1 expression: low (doxycycline-induced shRNA knockdown)
[21] = 0.025 µM, library screen: screen1, EWS-FLI1 expression: high (no doxycycline)
[22] = 0.025 µM, library screen: screen1, EWS-FLI1 expression: low (doxycycline-induced shRNA knockdown)
[23] = 25 µM, library screen: screen1, EWS-FLI1 expression: high (no doxycycline)
[24] = 25 µM, library screen: screen1, EWS-FLI1 expression: low (doxycycline-induced shRNA knockdown)

Measured: cell viability (log2)

O=C(O)CN(CC(=O)O)Cc1cc2c(cc1O)Oc1cc(O)c(CN(CC(=O)O)CC(=O)O)cc1C21OC(=O)c2ccccc21
inactive: [1] 0.133 | [2] 0.0463 | [3] 0.15 | [4] 0.0168

COc1ccc(NC(=O)/C(=C/c2cccnc2)NC(=O)c2cccs2)cc1
inactive: [1] 0.123 | [2] 0.163 | [3] 0.1 | [4] 0.101

Brc1ccc(CN2CCN(Cc3ccco3)CC2)cc1
inactive: [1] 0.0694 | [2] 0.0304 | [3] 0.0829 | [4] -0.00775

CC1=C(C(=O)OC2CCCC2)C(c2coc3ccc(Cl)cc3c2=O)C2=C(CCCC2=O)N1 (stereo unspecified)
inactive: [1] 0.123 | [2] 0.0763 | [3] 0.136 | [4] -0.0126

CC(C)c1c(O)ccc2c1CC[C@H]1C(C)(C)CCC[C@]21C
inactive: [1] 0.0946 | [2] 0.115 | [3] 0.166 | [4] 0.269

CCN(CC)C(=S)SSC(=S)N(CC)CC
inactive: [5] 0.0335 | [6] 0.117 | [7] 0.112 | [8] 0.121 | [9] -0.158 | [10] 0.0728
active: [1] -1.42 | [2] -0.538 | [11] -4.24 | [12] -2.11 | [3] -2.82 | [4] -1.78 | [13] -4.17 | [14] -0.213 | [15] -4.24 | [16] -4.26 | [17] -4.26 | [18] -4.27 | [19] -4.26 | [20] -4.25

Cc1cc(Cl)ccc1OCC(O)CN1CCN(C)CC1 (stereo unspecified)
inactive: [1] 0.0377 | [2] 0.029 | [3] 0.0948 | [4] 0.184

N[C@@H](C=O)[C@@H](O)[C@H](O)[C@H](O)CO
inactive: [1] 0.0986 | [2] 0.0199 | [3] 0.192 | [4] 0.145

CN(C)CC/C=C1\c2ccccc2COc2ccccc21
inactive: [1] 0.126 | [2] 0.129 | [7] 0.0848 | [8] 0.0467 | [3] 0.131 | [4] 0.118 | [13] 0.142 | [14] 0.121

CN(C)CCC=C1c2ccccc2CCc2ccccc21
inactive: [1] 0.0816 | [2] 0.086 | [8] 0.138 | [3] 0.144 | [4] 0.0763 | [13] 0.0454 | [14] 0.0908
active: [7] -0.148

CN(C)CCC=C1c2ccccc2C=Cc2ccccc21
inactive: [1] 0.131 | [2] 0.0615 | [7] 0.206 | [8] 0.141 | [3] 0.117 | [4] 0.104 | [13] 0.126 | [14] 0.0683

COc1c(C2COc3cc4c(cc3C2=O)CC(O)C(C)(C)O4)ccc2c1CCC(C)(C)O2 (stereo unspecified)
inactive: [1] 0.0719 | [2] 0.0278 | [3] 0.0883 | [4] 0.0229

CNC(=O)CN(CCN(CCN(CC(=O)[O-])CC(=O)NC)CC(=O)[O-])CC(=O)[O-].O.[Gd+3]
inactive: [5] 0.106 | [6] -0.0293 | [9] 0.00861 | [10] 0.114 | [11] 0.0946 | [12] 0.0839 | [15] 0.127 | [16] 0.127 | [17] 0.0841 | [18] 0.116 | [19] 0.0924 | [20] 0.134

C=C1[C@@H]([C@@]2(C)C=CC(=O)C(C)(C)[C@@H]2CC(=O)OC)CC[C@@]2(C)C(c3ccoc3)OC(=O)[C@H]3O[C@]132 (stereo partly specified)
inactive: [1] 0.109 | [2] 0.0181 | [3] 0.0641 | [4] 0.0727

CC(=O)O[C@@H]1CC2C(C)(C)[C@H](O)C[C@H](O)[C@]2(C)C2CC[C@@]3(C)[C@H](c4ccoc4)OC(=O)[C@H]4O[C@]43[C@@]21C (stereo partly specified)
inactive: [1] 0.0571 | [2] 0.106 | [3] 0.13 | [4] 0.11

O[C@H]1[C@H]2c3cc4c(cc3CN3CCC(=C[C@@H]1O)[C@H]23)OCO4
inactive: [1] 0.0121 | [2] 0.0722 | [3] 0.0564 | [4] -0.019

CO[C@H]1C=C[C@@]23c4cc5c(cc4CN(C[C@@H]2O)[C@H]3C1)OCO5
active: [3] -0.415 | [4] -0.623
inactive: [1] 0.0568 | [2] 0.0269

CSc1ccc(CN2CCN(Cc3ccco3)CC2)cc1
inactive: [1] 0.0257 | [2] 0.0474 | [3] 0.00049 | [4] 0.109

Cn1cnc2c(NCc3ccccc3)nc(NCCO)nc21
inactive: [21] 0.0452 | [22] 0.063 | [1] 0.0867 | [2] 0.0323 | [7] 0.272 | [8] 0.106 | [3] 0.0349 | [4] 0.0403 | [13] 0.208 | [14] 0.113 | [23] 0.00929 | [24] 0.0531

CC(C)n1cnc2c(NCc3ccccc3)nc(NCCO)nc21
inactive: [21] 0.171 | [22] -0.0915 | [1] 0.129 | [2] -0.0331 | [7] 0.226 | [8] 0.0704 | [3] -0.011 | [4] 0.0676 | [13] 0.247 | [14] 0.0622 | [23] -0.0635 | [24] 0.0737

CC[C@H](CO)Nc1nc(NCc2ccccc2)c2ncn(C(C)C)c2n1
inactive: [21] 0.0954 | [22] 0.0682 | [5] 0.0283 | [6] -0.038 | [1] 0.0519 | [2] 0.0253 | [7] 0.213 | [8] 0.0581 | [9] 0.0653 | [10] 0.0646 | [11] -0.0162 | [12] 0.042 | [3] 0.0221 | [4] 0.0445 | [15] 0.0824 | [16] -0.0161 | [17] 0.118 | [18] 0.0527 | [23] -0.0359 | [24] 0.0272 | [19] 0.0337 | [20] 0.0206
active: [13] -0.591 | [14] -0.646
